# Data reported in PubChem BioAssay (NCI).
# This is part of a sample that, as a whole, favours compounds with a hit. Of some 83,000 tested, about 20% had one in any assay.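 Cell lines were cultured in 96-well plates, exposed to a single compound concentration, and assessed for percent growth 48 hours later.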 Values without a mark were called inactive. The source made the active and inactive calls. Rule for the calls: active = growth percent below 10; inactive = the rest.
# Columns and labels:
# Test in all cases: NCI-60 one-dose screen, 48 h (100 = growth as untreated, 0 = no growth, -100 = all killed)
# Settings in all cases: 10 µM unless noted
# HCT-15 colon = tested on: HCT-15 colon
# HT29 colon = tested on: HT29 colon
# SNB-75 CNS = tested on: SNB-75 CNS
# SNB-19 CNS = tested on: SNB-19 CNS
# U251 CNS = tested on: U251 CNS
# PC-3 prostate = tested on: PC-3 prostate
# SK-MEL-5 melanoma = tested on: SK-MEL-5 melanoma
# UACC-62 melanoma = tested on: UACC-62 melanoma
# LOX IMVI melanoma = tested on: LOX IMVI melanoma
# SK-MEL-28 melanoma = tested on: SK-MEL-28 melanoma
# SK-MEL-2 melanoma = tested on: SK-MEL-2 melanoma
# EKVX NSCLC = tested on: EKVX NSCLC
# SN12C renal = tested on: SN12C renal
# UO-31 renal = tested on: UO-31 renal
# TK-10 renal = tested on: TK-10 renal
# ACHN renal = tested on: ACHN renal
# CAKI-1 renal = tested on: CAKI-1 renal
# A498 renal = tested on: A498 renal
# CCRF-CEM leukemia = tested on: CCRF-CEM leukemia
# MOLT-4 leukemia = tested on: MOLT-4 leukemia
SMILES,growth (HCT-15 colon) [%],growth (HT29 colon),growth (SNB-75 CNS),growth (SNB-19 CNS),growth (U251 CNS),growth (PC-3 prostate),growth (SK-MEL-5 melanoma) [%],growth (UACC-62 melanoma) [%],growth (LOX IMVI melanoma),growth (SK-MEL-28 melanoma) [%],growth (SK-MEL-2 melanoma),growth (EKVX NSCLC) [%],growth (SN12C renal),growth (UO-31 renal),growth (TK-10 renal) [%],growth (ACHN renal) [%],growth (CAKI-1 renal),growth (A498 renal),growth (CCRF-CEM leukemia),growth (MOLT-4 leukemia)
Cc1ccc(S(=O)(=O)Nc2ccccc2)cc1N,99.1,107%,95%,108%,101%,89.5%,88.5,90.8,91.3%,100,87.4%,116,91.3%,81.2%,121,101,89.5%,76.9%,110%,96.6%
O=C(Oc1ccc(Cl)cc1[N+](=O)[O-])Oc1ccc(Cl)cc1[N+](=O)[O-],106,107%,108%,115%,99%,88.5%,120,113,111%,106,103%,108,107%,88.8%,120,108,104%,154%,102%,97.8%
CC(C)CCSc1nc(N)nc2nc[nH]c12,107,114%,101%,93.3%,100%,93.7%,93.2,82.3,86.8%,121,109%,109,92.8%,86.1%,154,91.5,108%,116%,102%,116%
CC(C)C1=NOC(=O)C1=Cc1cn(-c2ccccc2)nc1-c1ccc(Cl)cc1,64.9,67.9%,83.8%,86%,71.1%,78.7%,83.2,75.6,6.02% (active),84.9,85.6%,98.5,78.2%,71.4%,83.3,82.6,65.8%,91.4%,4.95% (active),-4.85% (active)
CC1(C)OC2[C@@H](CNC(=O)NC(=O)NC(=O)CI)O[C@@H](n3cnc4c(NC(=O)Nc5ccccc5)ncnc43)[C@H]2O1 (stereo not given in full),17.2,9.35% (active),80.5%,94.6%,95.5%,68.3%,103,93.8,-79.4% (active),97.8,95.4%,77.3,82.8%,-78.6% (active),102,66.2,-69% (active),99.4%,-44% (active),-23.6% (active)
O=C1COCCN1c1ccc(Nc2nc(Cl)nc(N3CCOCC3)n2)cc1,91.8,89.4%,89.7%,95.9%,101%,96.8%,100,96,93.8%,101,91.6%,92.3,102%,93.5%,90.5,98.5,89.2%,73.7%,97%,96.3%
C=CC1=C(C)C2=NC1=CC1=NC(=CC3=C(C)C4=C(O)C(C(=O)O)C(=C5NC(=C2)C(C)C5CCC(=O)O)C4=N3)C(CC)=C1C (stereo not given),105,105%,94.5%,112%,124%,89.3%,102,107,108%,104,129%,103,101%,73.6%,106,98.7,101%,106%,96.3%,96.9%
c1cc2ccc3cc2cc1CNCCN1CCNCc2ccc4ccc(cc4c2)CNCCN(CCNC3)CCNCc2ccc3ccc(cc3c2)CNCC1,94.5,1.47% (active),-12.6% (active),-7.68% (active),-4.66% (active),-0.11% (active),88.6,30.1,-7.72% (active),62.8,-9.83% (active),48.7,1.52% (active),82.4%,75.2,91.2,93.8%,100%,51%,8.03% (active)
CO[C@H]1CC[C@@]2(C)C(=CC[C@H]3[C@@H]4C[C@H](O)C[C@@]4(C)CC[C@@H]32)C1,36.4,69%,32.8%,55.3%,38.6%,68.3%,30.9,42.6,48.7%,68.5,67.2%,76.4,64.8%,66.1%,58.9,69.6,42.8%,55.8%,19.3%,33.5%
Cc1cc(C)c(-c2cc(O)c(-c3c(C)cc(C)cc3C)cc2O)c(C)c1,23.6,8.84% (active),-10.3% (active),45.9%,25.2%,43.2%,25.5,34.2,41.8%,42.8,66%,53.9,65.5%,62.1%,56.3,38.3,40.4%,5.72% (active),18.5%,47.9%
Oc1cc(Nc2ccnc3cc(Cl)ccc23)c2ncccc2c1,82,109%,53.2%,78.4%,77.1%,59.1%,79.2,81.4,72.7%,81.5,94.4%,98.5,79.3%,44.4%,109,71.1,86.2%,100%,67.9%,68.9%
NC(=O)CC1C=CCC1 (stereo not given),99.5,96.3%,84.3%,104%,85.5%,98.7%,99.5,101,103%,109,105%,105,99.4%,91.5%,89.2,100,99.2%,97.1%,82.4%,95.6%
NC(=S)Cc1ccccc1,97.3,101%,88%,98.2%,100%,102%,100,93.9,0.449% (active),105,103%,97.9,94.7%,84.4%,94.3,98.1,89.1%,73.6%,105%,103%
Cc1ccc(NC(=S)/N=c2/n(-c3ccccc3)nc3n2CCN3C2=NCCN2)cc1,107,99.1%,80.6%,119%,108%,85.6%,101,99.2,108%,108,109%,113,100%,92.4%,97.5,106,86%,81.2%,102%,98.8%
